Data: PubChem BioAssay (NCI)
Where “and” joins values, the source holds several entries; their conditions need not be identical. Equal entries are not always repeated. The panel holds about 83,000 compounds, 20% with a hit somewhere; the sample as a whole holds those more often.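 Percent growth is the endpoint: 0 to 100 indicates growth inhibition (40 means 60% inhibition), 0 means no net growth, and negative values indicate cell death.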 Calls of active or inactive are those of the source. The calls were made as follows: active = growth percent below 10; inactive = the rest.

Assays:
Experiment in all cases: NCI-60 one-dose screen, 48 h (100 = growth as untreated, 0 = no growth, -100 = all killed)
Conditions in all cases: 10 µM unless noted
[1] = test system: NCI-H23 lung
[2] = test system: NCI-H226 lung
[3] = test system: NCI-H322M lung
[4] = test system: HOP-62 NSCLC
[5] = test system: NCI-H460 lung
[6] = test system: HOP-92 NSCLC
[7] = test system: NCI-H522 lung
[8] = test system: A549/ATCC NSCLC
[9] = test system: 786-0 renal
[10] = test system: COLO 205 colon
[11] = test system: DU-145 prostate
[12] = test system: K-562 leukemia
[13] = test system: MALME-3M melanoma
[14] = test system: MDA-MB-231 breast
[15] = test system: RXF 393 renal
[16] = test system: SF-268 CNS
[17] = test system: SF-295 CNS
[18] = test system: SF-539 CNS
[19] = test system: UACC-257 melanoma
[20] = test system: M14 melanoma

Measured: growth

CCOc1ccc2[nH]c(=O)c(C(c3nnnn3CC3CCCO3)N3CCN(Cc4ccccc4)CC3)cc2c1 (stereo not given)
inactive: [1] 76.6% | [2] 73.6% | [3] 101% | [4] 102% | [5] 84.7% | [6] 54% | [7] 84.7% | [8] 92.7% | [9] 41.7% | [10] 106% | [11] 93.6% | [12] 111% | [13] 65% | [14] 61.6% | [15] 58.7% | [16] 55.5% | [17] 57.6% | [18] 57.6% | [19] 113% | [20] 94.3%

Cc1cc(Cl)ccc1NC(=O)Nc1ccc(-c2ccc3c(c2)NC(=O)/C3=C\c2ccc[nH]2)cc1
inactive: [1] 74.4% | [2] 107% | [3] 98.6% | [4] 99.6% | [5] 66.8% | [6] 115% | [7] 103% | [8] 105% | [9] 105% | [10] 130% | [11] 96.3% | [12] 83.3% | [13] 99.9% | [14] 108% | [15] 122% | [16] 109% | [17] 105% | [18] 91.9% | [19] 117% | [20] 108%

CC(C)(C)c1ccc(OCc2nc3ccccc3n2-c2cccc(N)c2)cc1
inactive: [1] 50.1% and 100% | [2] 61.1% and 103% | [3] 94.8% and 104% | [4] 88.6% and 102% | [5] 78.2% and 109% | [6] 41.6% and 106% | [7] 74.5% and 103% | [8] 66.6% and 107% | [9] 80.9% and 102% | [10] 77.6% and 114% | [11] 80.8% and 124% | [12] 33.3% and 101% | [13] 48.7% and 101% | [14] 53.4% and 106% | [15] 75.3% and 90.7% | [16] 74.4% and 112% | [17] 57.7% and 100% | [18] 66.7% and 100% | [19] 73.8% and 111% | [20] 99.8% and 103%

O=C(CCl)Nc1ccc(C(=O)/C=C/c2cc3ccccc3nc2Cl)cc1
-99.1% (active) and 13.3% (inactive): [18]
-83.6% (active) and 34.9% (inactive): [1]
-25.5% (active) and 42.3% (inactive): [17]
-91.6% (active) and 63.6% (inactive): [14]
-59.7% (active) and 28.6% (inactive): [12]
-15.5% (active) and 29.3% (inactive): [16]
-84.1% (active) and 46.7% (inactive): [11]
-62.3% (active) and 42.9% (inactive): [20]
-8.06% (active) and 37.4% (inactive): [4]
-85.3% (active) and 36.2% (inactive): [15]
-53.6% (active) and 19.5% (inactive): [5]
-62.9% (active) and 76.9% (inactive): [7]
-41.7% (active) and 23.9% (inactive): [9]
inactive: [2] 12.4% and 14.5% | [3] 22.4% and 45.1% | [6] 46.9% and 65.3% | [8] 72.4% and 60.8% | [19] 24.4% and 58.7%
-87.2% (active) and 48.9% (inactive): [13]
-64.4% (active) and 72.4% (inactive): [10]

NC(=Nc1ccc(OCCCCCCCCn2cnnn2)cc1)c1ccccc1
inactive: [1] 10.8% | [2] 21.3% | [3] 57% | [4] 18.6% | [6] 82.5% | [8] 23.7% | [9] 34.5% | [12] 15.4% | [13] 46.3% | [14] 11.8% | [16] 38.8% | [19] 49.7% | [20] 18.1%

O=C1Nc2ccccc2/C1=C\c1ccc(OCC(=O)c2ccc(Br)cc2)cc1
inactive: [1] 50.9% | [2] 71.6% | [3] 87.5% | [4] 104% | [6] 75.5% | [7] 61.4% | [8] 58.4% | [9] 89.8% | [10] 65.9% | [11] 85.6% | [12] 27.8% | [13] 81% | [14] 82.2% | [15] 67.6% | [16] 86.9% | [17] 58.6% | [18] 81.5% | [19] 73.6% | [20] 73.1%

COc1ccc(NC2=C(I)C(=O)C(C)=C(C)C2=O)cc1
active: [12] 1.44% | [14] -8.44% | [18] -28.1% | [19] -14.2%
inactive: [1] 32.2% | [2] 78.1% | [3] 95% | [4] 85.4% | [6] 31.4% | [7] 18.5% | [8] 83.8% | [9] 42.2% | [10] 123% | [11] 86.2% | [13] 77.7% | [15] 58.6% | [16] 45.3% | [17] 79% | [20] 96.1%

C/C(=N\Nc1ccc(S(N)(=O)=O)cc1)c1cnn(-c2cc(=O)[nH]c3ccc(Br)cc23)c1C
active: [6] -2.47% | [7] 5.07%
inactive: [1] 69.9% | [2] 62.3% | [3] 77.7% | [4] 63.4% | [8] 100% | [9] 85.9% | [10] 85.5% | [11] 77.9% | [12] 35% | [13] 21.7% | [14] 31.4% | [15] 68.6% | [16] 57.3% | [17] 91.9% | [18] 41.6% | [19] 66.3% | [20] 73%
